In the supplement of paper PMC3545927:
Some of the results follow. The hit rate among all sequences tested is not known here.

Target: furin, P09958
Test: furin cleavage Z-score vs untreated control; higher = more cleavage, active = 3.5 or more, inactive = 1 or less, 8 variable residues between constant flanks
Procedure, shortened: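 Read counts from sequencing released DNA gave abundance for each bead-bound 8-mer peptide–cDNA fusion cut by purified furin over 7.5, 15 or 30 min. The cleavage Z-score compares log counts with furin-free reactions after lowess adjustment and median absolute deviation scaling.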
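Also: purified furin at 1:10 enzyme:substrate in 50 mM HEPES pH 7.5.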

Sequence of furin, P09958 (P09958 whole entry): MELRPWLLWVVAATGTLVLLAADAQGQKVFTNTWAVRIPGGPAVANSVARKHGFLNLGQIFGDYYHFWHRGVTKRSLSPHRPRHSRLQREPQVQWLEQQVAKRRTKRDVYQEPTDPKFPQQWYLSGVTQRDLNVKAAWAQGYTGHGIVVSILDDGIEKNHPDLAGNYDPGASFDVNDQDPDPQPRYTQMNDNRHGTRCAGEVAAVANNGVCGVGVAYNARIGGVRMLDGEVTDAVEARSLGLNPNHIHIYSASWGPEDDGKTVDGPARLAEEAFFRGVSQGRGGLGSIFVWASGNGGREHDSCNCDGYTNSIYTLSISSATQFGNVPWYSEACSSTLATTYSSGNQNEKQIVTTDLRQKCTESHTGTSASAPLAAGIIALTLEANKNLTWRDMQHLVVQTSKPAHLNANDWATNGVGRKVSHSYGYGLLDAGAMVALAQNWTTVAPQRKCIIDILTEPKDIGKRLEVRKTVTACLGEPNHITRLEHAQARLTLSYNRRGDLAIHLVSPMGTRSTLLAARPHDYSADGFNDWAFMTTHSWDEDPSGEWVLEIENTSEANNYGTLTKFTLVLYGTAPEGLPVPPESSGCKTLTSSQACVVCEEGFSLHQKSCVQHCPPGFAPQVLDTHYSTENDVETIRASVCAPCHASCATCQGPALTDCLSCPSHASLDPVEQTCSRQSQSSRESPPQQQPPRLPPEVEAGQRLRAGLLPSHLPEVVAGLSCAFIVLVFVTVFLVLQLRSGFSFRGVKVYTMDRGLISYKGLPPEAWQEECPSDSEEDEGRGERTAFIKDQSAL

| Sequence | furin cleavage Z-score (7.5 min) | furin cleavage Z-score (15 min) | furin cleavage Z-score (30 min) |
| --- | --- | --- | --- |
| CAMEECSQKLAGNASASA [HC1754] | 1.17 | 0.659 (inactive) | 1.26 |
| CARDGRDGTPAGNASASA [FS-2000] | 0.0974 (inactive) | -0.249 (inactive) | 0.34 (inactive) |
| CARMRRPPGGAGNASASA [FS-2496] | -0.899 (inactive) | -0.697 (inactive) | -0.784 (inactive) |
| CARMRRRPGPAGNASASA [FS-2725] | 0.305 (inactive) | 1.58 | 1.1 |
| CATTMRSPVFAGNASASA [HC762] | -1.56 (inactive) | -0.725 (inactive) | -0.54 (inactive) |
| CARMRRALVFAGNASASA [FS-3001] | 4.84 (active) | 4.35 (active) | 6.45 (active) |
| CARMRRDGWPAGNASASA [FS-2723] | 2.95 | 4.8 (active) | 5.65 (active) |
| CACAWYELTPAGNASASA [HC923] | -0.0785 (inactive) | 0.676 (inactive) | -1.48 (inactive) |
| CARFRRGLDNAGNASASA [FS-1704] | 10.1 (active) | 8.75 (active) | 7.17 (active) |
| CARELRNVGVAGNASASA [FS-1695] | -1.56 (inactive) | 0.756 (inactive) | -0.781 (inactive) |
| CARFRRGARSAGNASASA [FS-1703] | 10.1 (active) | 10.3 (active) | 8.23 (active) |
| CARTTRSVVHAGNASASA [FS-2837] | -0.34 (inactive) | 0.171 (inactive) | 0.71 (inactive) |
| CARMVRSVKVAGNASASA [FS-1754] | 3.01 | 4.69 (active) | 6.85 (active) |
| CAEVVTSTKVAGNASASA [HC2234] | 0.581 (inactive) | 0.63 (inactive) | -0.359 (inactive) |
| CARMTRSVDNAGNASASA [FS-2396] | 10.7 (active) | 10.3 (active) | 7.86 (active) |
| CAMHECSQHLAGNASASA [HC1695] | 0.819 (inactive) | 2.72 | 1.59 |
| CAFQVAHLHAAGNASASA [HC772] | -0.105 (inactive) | -0.994 (inactive) | -1.62 (inactive) |
| CAEVVTSMWVAGNASASA [HC2206] | 0.942 (inactive) | -0.688 (inactive) | -0.185 (inactive) |
| CACTANHDSPAGNASASA [HC1268] | -0.651 (inactive) | -0.843 (inactive) | -2.03 (inactive) |
| CADLLEDNVTAGNASASA [HC1433] | 0.275 (inactive) | -2.11 (inactive) | -1.66 (inactive) |
| CAGNLPGCSFAGNASASA [HC244] | -0.0639 (inactive) | 0.93 (inactive) | -0.123 (inactive) |
| CARPKRSKRQAGNASASA [FS-1068] | 12.3 (active) | 11.8 (active) | 9.11 (active) |
| CARPKRSHHCAGNASASA [FS-2399] | 4.25 (active) | 6.93 (active) | 6.58 (active) |
| CAMEECSQHCAGNASASA [HC1780] | 1.81 | -0.183 (inactive) | 1.82 |
| CALHKREKRQAGNASASA [FS-1023] | 13.9 (active) | 12.1 (active) | 10.2 (active) |
| CALPFRSKRQAGNASASA [FS-684] | 9.98 (active) | 10.9 (active) | 7.98 (active) |
| CAYSALHKRQAGNASASA [FS-1505] | 1.15 | -1.98 (inactive) | 1.13 |
| CARPKRKGKCAGNASASA [FS-1761] | 0.0893 (inactive) | 0.774 (inactive) | 1.28 |
